The values that follow come from the supplement of paper PMC10849652.

Of roughly 7,900 targets only a part is listed; those with a hit were picked by preference. About 0.6% of all pairs of compound and target were hits. Unmarked numbers belong to inactive results.

Sequence of UniProt Q5U3C3 (Q5U3C3 whole entry, looked up): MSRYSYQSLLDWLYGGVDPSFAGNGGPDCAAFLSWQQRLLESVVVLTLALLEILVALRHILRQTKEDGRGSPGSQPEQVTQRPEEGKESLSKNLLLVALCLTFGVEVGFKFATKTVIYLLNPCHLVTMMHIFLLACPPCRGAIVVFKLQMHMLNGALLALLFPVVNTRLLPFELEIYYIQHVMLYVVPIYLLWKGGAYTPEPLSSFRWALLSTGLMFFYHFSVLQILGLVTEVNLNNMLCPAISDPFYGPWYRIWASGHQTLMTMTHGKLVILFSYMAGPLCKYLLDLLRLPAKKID
Sequence of UniProt Q9UPU5 (Q9UPU5 whole entry, looked up): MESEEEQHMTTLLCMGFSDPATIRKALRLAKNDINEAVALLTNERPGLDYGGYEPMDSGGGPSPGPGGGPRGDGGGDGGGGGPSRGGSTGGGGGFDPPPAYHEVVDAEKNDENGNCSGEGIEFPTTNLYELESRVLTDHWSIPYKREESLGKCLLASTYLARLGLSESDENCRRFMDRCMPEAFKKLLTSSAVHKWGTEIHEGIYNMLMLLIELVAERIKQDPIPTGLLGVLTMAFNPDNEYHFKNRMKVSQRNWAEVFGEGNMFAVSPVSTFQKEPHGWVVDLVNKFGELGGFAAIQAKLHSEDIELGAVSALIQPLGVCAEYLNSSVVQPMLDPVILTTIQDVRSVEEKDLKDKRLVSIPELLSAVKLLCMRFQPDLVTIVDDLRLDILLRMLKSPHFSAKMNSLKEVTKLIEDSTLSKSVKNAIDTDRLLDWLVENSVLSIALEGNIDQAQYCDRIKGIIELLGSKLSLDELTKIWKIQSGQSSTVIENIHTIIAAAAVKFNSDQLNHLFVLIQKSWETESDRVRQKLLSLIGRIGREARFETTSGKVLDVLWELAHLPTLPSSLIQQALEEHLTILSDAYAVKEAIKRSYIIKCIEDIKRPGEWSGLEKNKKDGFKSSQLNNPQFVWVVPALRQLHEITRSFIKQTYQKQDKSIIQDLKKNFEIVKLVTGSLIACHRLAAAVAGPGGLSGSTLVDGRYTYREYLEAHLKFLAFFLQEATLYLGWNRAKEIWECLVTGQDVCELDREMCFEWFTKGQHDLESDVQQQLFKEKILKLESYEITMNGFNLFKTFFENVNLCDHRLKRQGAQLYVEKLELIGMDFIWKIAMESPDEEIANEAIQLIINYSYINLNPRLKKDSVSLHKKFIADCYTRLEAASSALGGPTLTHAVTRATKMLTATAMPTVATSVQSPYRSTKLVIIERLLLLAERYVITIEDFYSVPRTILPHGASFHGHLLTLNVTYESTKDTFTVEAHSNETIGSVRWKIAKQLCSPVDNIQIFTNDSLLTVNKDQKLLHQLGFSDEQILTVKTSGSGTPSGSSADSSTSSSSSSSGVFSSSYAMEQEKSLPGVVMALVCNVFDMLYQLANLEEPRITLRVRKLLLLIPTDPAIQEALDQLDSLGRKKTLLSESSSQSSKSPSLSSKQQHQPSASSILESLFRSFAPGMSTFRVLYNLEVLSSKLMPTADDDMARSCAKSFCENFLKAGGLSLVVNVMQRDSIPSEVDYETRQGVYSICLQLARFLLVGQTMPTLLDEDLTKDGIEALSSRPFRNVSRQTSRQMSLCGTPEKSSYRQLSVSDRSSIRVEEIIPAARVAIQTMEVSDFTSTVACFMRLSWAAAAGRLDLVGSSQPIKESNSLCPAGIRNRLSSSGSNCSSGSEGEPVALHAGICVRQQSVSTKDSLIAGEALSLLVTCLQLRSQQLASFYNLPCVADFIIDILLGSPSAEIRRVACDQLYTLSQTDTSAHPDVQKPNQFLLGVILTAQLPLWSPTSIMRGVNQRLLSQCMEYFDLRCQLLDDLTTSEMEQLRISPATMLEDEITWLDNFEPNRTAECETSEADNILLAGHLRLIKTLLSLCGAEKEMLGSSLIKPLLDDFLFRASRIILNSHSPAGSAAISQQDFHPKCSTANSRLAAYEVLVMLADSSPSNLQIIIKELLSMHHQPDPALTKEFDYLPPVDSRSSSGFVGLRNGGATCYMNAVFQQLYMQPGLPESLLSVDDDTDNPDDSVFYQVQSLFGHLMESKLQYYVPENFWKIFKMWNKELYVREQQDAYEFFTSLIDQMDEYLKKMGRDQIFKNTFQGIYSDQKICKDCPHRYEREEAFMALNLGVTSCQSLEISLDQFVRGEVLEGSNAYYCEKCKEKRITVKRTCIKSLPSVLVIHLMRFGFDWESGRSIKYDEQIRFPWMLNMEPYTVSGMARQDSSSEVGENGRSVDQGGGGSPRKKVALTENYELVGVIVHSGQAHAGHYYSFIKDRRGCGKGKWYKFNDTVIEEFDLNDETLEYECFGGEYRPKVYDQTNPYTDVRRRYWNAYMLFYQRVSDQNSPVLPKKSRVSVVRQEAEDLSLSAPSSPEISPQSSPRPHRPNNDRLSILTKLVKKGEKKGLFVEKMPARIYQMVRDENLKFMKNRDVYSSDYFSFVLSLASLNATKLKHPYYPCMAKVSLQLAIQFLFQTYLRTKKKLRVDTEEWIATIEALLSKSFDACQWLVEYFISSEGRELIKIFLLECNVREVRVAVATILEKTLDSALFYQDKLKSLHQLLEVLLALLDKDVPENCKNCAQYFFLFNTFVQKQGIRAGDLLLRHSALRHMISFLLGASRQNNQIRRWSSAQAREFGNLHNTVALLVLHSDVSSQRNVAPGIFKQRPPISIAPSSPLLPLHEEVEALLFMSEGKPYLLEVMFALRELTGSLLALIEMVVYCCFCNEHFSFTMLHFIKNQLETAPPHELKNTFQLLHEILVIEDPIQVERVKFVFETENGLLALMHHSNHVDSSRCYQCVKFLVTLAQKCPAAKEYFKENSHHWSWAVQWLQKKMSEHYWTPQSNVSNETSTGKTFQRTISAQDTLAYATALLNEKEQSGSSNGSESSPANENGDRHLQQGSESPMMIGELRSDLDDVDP
Sequence of UniProt Q9NUM4 (Q9NUM4 whole entry, looked up): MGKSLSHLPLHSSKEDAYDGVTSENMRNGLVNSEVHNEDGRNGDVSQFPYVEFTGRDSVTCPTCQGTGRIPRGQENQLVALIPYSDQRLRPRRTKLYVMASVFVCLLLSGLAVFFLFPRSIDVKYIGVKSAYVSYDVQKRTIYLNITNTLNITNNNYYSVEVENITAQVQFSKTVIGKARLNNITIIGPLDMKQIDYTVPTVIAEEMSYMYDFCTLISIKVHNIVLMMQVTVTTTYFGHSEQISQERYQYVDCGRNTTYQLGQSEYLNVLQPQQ
Sequence of UniProt Q8WVY7 (Q8WVY7 whole entry, looked up): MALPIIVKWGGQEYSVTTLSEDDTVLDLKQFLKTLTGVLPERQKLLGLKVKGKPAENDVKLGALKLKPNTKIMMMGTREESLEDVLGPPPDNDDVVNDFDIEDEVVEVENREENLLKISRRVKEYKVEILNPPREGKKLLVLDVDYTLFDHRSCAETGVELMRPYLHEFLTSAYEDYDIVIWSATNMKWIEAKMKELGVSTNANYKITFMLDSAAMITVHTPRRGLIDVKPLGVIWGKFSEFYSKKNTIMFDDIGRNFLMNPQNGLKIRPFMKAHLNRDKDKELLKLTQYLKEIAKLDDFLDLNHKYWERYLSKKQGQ
Sequence of UniProt Q6ZXV5 (Q6ZXV5 whole entry, looked up): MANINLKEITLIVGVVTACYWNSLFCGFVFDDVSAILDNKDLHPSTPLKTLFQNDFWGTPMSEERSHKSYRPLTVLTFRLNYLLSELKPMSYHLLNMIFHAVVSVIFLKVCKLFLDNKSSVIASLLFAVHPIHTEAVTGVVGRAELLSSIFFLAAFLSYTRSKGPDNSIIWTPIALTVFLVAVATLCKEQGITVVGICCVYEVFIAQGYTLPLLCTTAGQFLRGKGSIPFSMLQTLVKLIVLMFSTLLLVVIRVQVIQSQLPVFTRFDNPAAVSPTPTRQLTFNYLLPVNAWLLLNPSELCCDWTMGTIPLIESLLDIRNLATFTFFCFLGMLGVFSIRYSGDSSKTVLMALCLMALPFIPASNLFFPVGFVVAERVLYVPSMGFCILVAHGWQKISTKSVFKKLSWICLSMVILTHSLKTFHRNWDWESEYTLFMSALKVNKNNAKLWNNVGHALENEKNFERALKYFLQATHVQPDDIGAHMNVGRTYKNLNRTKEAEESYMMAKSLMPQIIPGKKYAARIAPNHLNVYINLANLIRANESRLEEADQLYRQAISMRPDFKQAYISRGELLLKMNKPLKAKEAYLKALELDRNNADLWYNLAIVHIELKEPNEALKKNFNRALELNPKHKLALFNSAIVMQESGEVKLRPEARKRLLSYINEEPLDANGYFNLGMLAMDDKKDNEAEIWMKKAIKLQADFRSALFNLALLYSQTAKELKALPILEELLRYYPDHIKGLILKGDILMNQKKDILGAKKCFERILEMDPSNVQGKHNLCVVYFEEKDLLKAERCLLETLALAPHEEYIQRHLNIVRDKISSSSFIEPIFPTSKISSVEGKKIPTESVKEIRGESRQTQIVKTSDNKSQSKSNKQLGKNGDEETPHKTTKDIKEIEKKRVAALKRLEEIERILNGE
Sequence of UniProt Q9H267 (Q9H267 whole entry, looked up): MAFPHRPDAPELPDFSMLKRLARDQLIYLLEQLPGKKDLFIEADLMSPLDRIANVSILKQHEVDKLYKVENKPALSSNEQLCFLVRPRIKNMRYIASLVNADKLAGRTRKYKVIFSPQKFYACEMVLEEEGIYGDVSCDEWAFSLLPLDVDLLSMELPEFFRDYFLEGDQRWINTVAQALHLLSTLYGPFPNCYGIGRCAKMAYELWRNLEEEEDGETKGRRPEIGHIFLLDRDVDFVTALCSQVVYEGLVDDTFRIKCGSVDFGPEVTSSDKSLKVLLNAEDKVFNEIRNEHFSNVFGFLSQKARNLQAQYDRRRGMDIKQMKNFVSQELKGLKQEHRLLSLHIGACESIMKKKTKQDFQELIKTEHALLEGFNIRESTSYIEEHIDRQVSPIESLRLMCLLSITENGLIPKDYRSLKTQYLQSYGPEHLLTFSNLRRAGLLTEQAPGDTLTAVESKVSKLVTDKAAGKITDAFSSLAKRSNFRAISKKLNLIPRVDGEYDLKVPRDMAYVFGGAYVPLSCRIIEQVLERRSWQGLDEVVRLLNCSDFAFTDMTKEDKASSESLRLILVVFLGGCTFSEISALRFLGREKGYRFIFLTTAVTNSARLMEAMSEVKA

Compound in one assay: C[C@@H](Oc1cc(-c2cnn(C3CCNCC3)c2)cnc1N)c1c(Cl)ccc(F)c1Cl [crizotinib]
As to the kind of experiment: log2 fold change, soluble protein after heating vs DMSO (PISA); higher = thermal stabilisation; K562 cells, 10 uM, 30 min; active = over 0.2 and 3.5 SD of the protein, either way, in both replicates (recomputed). The method, boiled down:
(§1)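 Values are thermal stability changes relative to control samples and are taken from duplicates. They are stated as log2 fold changes. Before quantification by TMTpro 16plex LC-MS/MS with equalised channel sums, K562 cells at 2×10^6 cells/mL were treated with 10 μM compound for 30 min, heated in aliquots for 3 min across 48°C-58°C, pooled, extracted in PBS with 0.5% NP-40 at 4°C, and centrifuged at 21,000xg for 90 min to give the soluble supernatant.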
With TYW1 (UniProt Q9NV66), the log2 fold change was 0.143.

With VPS33B (UniProt Q9H267), the log2 fold change was -0.182.

For TMEM164 (UniProt Q5U3C3), the log2 fold change is -0.036.

In the case of WASH2P (UniProt Q6VEQ5), the log2 fold change was -0.321 (active).

As to TOMM5 isoform 2 (UniProt Q8N4H5), the log2 fold change was 0.139.

With TRIP10 isoform 2 (UniProt Q15642), the log2 fold change was 0.056.

Consider TMEM106B (UniProt Q9NUM4), for which the log2 fold change is -0.382 (active).

For the target TMTC3 (UniProt Q6ZXV5), the log2 fold change was -0.088.

Take USP24 (UniProt Q9UPU5): the log2 fold change is 0.204.

In the case of VWA8 (UniProt A3KMH1), the log2 fold change is -0.058.

Consider UBLCP1 (UniProt Q8WVY7), for which the log2 fold change was 0.068.

In the case of VARS2, A0A0G2JL52, the log2 fold change was 0.

As to TRMT10A (UniProt Q8TBZ6), the log2 fold change is 0.01.

Compound in a further assay: C[C@@H]1COCCN1C2=NC(=NC(=C2)C3(CC3)S(=O)(=O)C)C4=C5C=CNC5=CC=C4
Described as above. The essentials:
as §1
As for VPS18 (UniProt Q9P253), the log2 fold change was -0.013.

As to TRAPPC11 (UniProt Q7Z392), the log2 fold change was 0.051.

With VDAC1 (UniProt P21796), the log2 fold change is -0.004.

As to TNPO1 (UniProt Q92973), the log2 fold change is 0.058.

Regarding UGDH (UniProt O60701), the log2 fold change is 0.041.

For the target UCHL5 (UniProt Q9Y5K5), the log2 fold change was 0.

For the target TP53BP1 isoform 2 (UniProt Q12888), the log2 fold change is -0.001.

On to VRK1 (UniProt Q99986), for which the log2 fold change was 0.126.

Consider WEE1 (UniProt P30291), for which the log2 fold change is -1.07 (active).

Turning to VTI1A (UniProt Q96AJ9), the log2 fold change was 0.038.

With WASHC2A (UniProt Q641Q2), the log2 fold change was -0.033.

Turning to TMEM9 (UniProt Q9P0T7), the log2 fold change was 0.029.

Take VPS33A (UniProt Q96AX1): the log2 fold change was 0.014.

For TMEM70 (UniProt Q9BUB7), the log2 fold change was 0.035.

For the target XRCC5 (UniProt P13010), the log2 fold change was 0.047.

Consider TRAPPC3 (UniProt O43617), for which the log2 fold change is 0.074.

Consider TNPO3 (UniProt Q9Y5L0), for which the log2 fold change is 0.025.

On to TPM2 (UniProt P07951), for which the log2 fold change is -0.167.

With UBE4B isoform 4 (UniProt O95155), the log2 fold change was 0.012.

Take USP14 (UniProt P54578): the log2 fold change is 0.082.

As for VPS50 (UniProt Q96JG6), the log2 fold change was 0.044.

For TMEM87B (UniProt Q96K49), the log2 fold change was -0.063.

As to TMEM263 (UniProt Q8WUH6), the log2 fold change was -0.029.

For TYW1 (UniProt Q9NV66), the log2 fold change is 0.032.

As for VPS33B (UniProt Q9H267), the log2 fold change was -0.022.

TMEM164 (UniProt Q5U3C3): the log2 fold change was 0.139.

As for WASH2P (UniProt Q6VEQ5), the log2 fold change is -0.017.

For TOMM5 isoform 2 (UniProt Q8N4H5), the log2 fold change was 0.124.

On to TRIP10 isoform 2 (UniProt Q15642), for which the log2 fold change was -0.007.

Turning to TMEM106B (UniProt Q9NUM4), the log2 fold change is 0.389.

On to TMTC3 (UniProt Q6ZXV5), for which the log2 fold change is -0.052.

On to USP24 (UniProt Q9UPU5), for which the log2 fold change is 0.396 (active).

Consider VWA8 (UniProt A3KMH1), for which the log2 fold change is 0.093.

Take UBLCP1 (UniProt Q8WVY7): the log2 fold change is -0.007.

With VARS2, A0A0G2JL52, the log2 fold change was 0.06.

Regarding TRMT10A (UniProt Q8TBZ6), the log2 fold change was 0.093.

Compound in a further assay: C[C@H](C1=CC=C(C=C1)C(=O)NC2=C3C=CNC3=NC=C2)N
The description is as above. The essentials: as §1
On to VPS18 (UniProt Q9P253), for which the log2 fold change was 0.05.

For the target TRAPPC11 (UniProt Q7Z392), the log2 fold change is 0.075.

For the target VDAC1 (UniProt P21796), the log2 fold change was -0.063.

In the case of TNPO1 (UniProt Q92973), the log2 fold change was -0.116.

As for UGDH (UniProt O60701), the log2 fold change was -0.161.

As for UCHL5 (UniProt Q9Y5K5), the log2 fold change is -0.005.

Regarding TP53BP1 isoform 2 (UniProt Q12888), the log2 fold change is 0.018.

Take VRK1 (UniProt Q99986): the log2 fold change was 0.444 (active).

As for WEE1 (UniProt P30291), the log2 fold change was 0.094.

Take VTI1A (UniProt Q96AJ9): the log2 fold change is -0.022.

On to WASHC2A (UniProt Q641Q2), for which the log2 fold change was 0.137.

On to TMEM9 (UniProt Q9P0T7), for which the log2 fold change was -0.197.

In the case of VPS33A (UniProt Q96AX1), the log2 fold change is 0.043.

For TMEM70 (UniProt Q9BUB7), the log2 fold change was 0.002.

In the case of XRCC5 (UniProt P13010), the log2 fold change was 0.077.

Regarding TRAPPC3 (UniProt O43617), the log2 fold change is -0.006.

Take TNPO3 (UniProt Q9Y5L0): the log2 fold change is -0.124.

TPM2 (UniProt P07951): the log2 fold change is -0.29.

Turning to UBE4B isoform 4 (UniProt O95155), the log2 fold change was -0.015.

Consider USP14 (UniProt P54578), for which the log2 fold change is -0.037.

For VPS50 (UniProt Q96JG6), the log2 fold change was 0.049.

Regarding TMEM87B (UniProt Q96K49), the log2 fold change is -0.033.

Regarding TMEM263 (UniProt Q8WUH6), the log2 fold change is 0.018.

As to TYW1 (UniProt Q9NV66), the log2 fold change was 0.053.

As to VPS33B (UniProt Q9H267), the log2 fold change was 0.063.

For TMEM164 (UniProt Q5U3C3), the log2 fold change is 0.05.

For the target WASH2P (UniProt Q6VEQ5), the log2 fold change is 0.021.

Take TOMM5 isoform 2 (UniProt Q8N4H5): the log2 fold change was -0.053.

Regarding TRIP10 isoform 2 (UniProt Q15642), the log2 fold change was 0.108.

As to TMEM106B (UniProt Q9NUM4), the log2 fold change was -0.054.

In the case of TMTC3 (UniProt Q6ZXV5), the log2 fold change is 0.072.

For the target USP24 (UniProt Q9UPU5), the log2 fold change was 0.015.

Consider VWA8 (UniProt A3KMH1), for which the log2 fold change was 0.025.

UBLCP1 (UniProt Q8WVY7): the log2 fold change is -0.034.

For VARS2, A0A0G2JL52, the log2 fold change was 0.018.

Turning to TRMT10A (UniProt Q8TBZ6), the log2 fold change is -0.072.
